Reference: PMC4336329 (PLoS ONE, 2015)
In all, about 310,000 compounds went through this assay and about 14,000 (4.5%) showed an effect of 50% or more. The effect is printed as a negative number. For the sample, strong results were picked, then their nearest neighbours and some compounds at random.

molecular target: human ether-à-go-go-related gene (hERG) potassium channel (human, UniProt Q12809); test: primary screen, population patch clamp on CHO cells stably expressing hERG; higher = less effect of the substance
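Note: peak tail current of the secondary pulse compared with the same well before compound.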

Sequence of human ether-à-go-go-related gene (hERG) potassium channel (Q12809 whole entry, looked up): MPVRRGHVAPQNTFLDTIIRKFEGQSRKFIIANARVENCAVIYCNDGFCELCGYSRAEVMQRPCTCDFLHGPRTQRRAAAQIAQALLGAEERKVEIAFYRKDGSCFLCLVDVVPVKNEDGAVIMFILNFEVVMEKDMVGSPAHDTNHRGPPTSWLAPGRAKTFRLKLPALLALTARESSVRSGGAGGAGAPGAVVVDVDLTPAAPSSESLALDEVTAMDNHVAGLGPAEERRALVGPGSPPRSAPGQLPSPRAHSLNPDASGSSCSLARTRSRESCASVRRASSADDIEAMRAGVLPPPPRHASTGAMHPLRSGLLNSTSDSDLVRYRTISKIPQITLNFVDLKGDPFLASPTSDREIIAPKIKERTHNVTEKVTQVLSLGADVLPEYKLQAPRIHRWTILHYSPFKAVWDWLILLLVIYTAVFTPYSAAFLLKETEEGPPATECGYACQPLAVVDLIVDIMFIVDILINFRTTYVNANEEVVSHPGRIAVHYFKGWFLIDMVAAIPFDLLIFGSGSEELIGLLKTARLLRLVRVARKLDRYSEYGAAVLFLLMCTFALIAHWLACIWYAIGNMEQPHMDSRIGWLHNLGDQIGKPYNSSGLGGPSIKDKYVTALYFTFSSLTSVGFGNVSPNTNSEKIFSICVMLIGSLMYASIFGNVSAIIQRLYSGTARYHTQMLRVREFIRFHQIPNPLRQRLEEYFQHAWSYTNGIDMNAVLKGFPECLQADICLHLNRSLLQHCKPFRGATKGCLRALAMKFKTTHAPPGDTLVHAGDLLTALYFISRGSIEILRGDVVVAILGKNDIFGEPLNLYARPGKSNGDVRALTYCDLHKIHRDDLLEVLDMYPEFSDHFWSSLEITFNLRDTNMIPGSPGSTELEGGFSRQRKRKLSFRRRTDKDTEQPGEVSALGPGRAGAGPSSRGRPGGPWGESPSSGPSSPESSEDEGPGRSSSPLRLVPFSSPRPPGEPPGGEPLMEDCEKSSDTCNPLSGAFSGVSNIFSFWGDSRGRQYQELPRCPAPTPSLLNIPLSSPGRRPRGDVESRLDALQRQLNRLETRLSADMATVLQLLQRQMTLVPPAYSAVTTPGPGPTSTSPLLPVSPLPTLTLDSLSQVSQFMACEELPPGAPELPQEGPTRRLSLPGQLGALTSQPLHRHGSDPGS

SMILES	hERG current change (%, negative = inhibition) at 10uM [%]
CCN(CC)c1ccc(N=Cc2ccc(N(CC)CC)cc2O)cc1	0.156
CC1=NC(Nc2nc(C)c3ccccc3n2)=NC(C)(C)C1	-69.4
COCCN(CCOC)C(=O)c1ccc(CSc2nc3ccccc3s2)cc1	-21.8
Cn1ncc2c(N3CCCCC3)nc(NCCCO)nc21	11.9
COc1cc2c(cc1OC)CN(S(=O)(=O)c1cccc(F)c1)CC2	18.6
Cc1ccc(C)c(N2CCN(S(=O)(=O)c3ccc4c(c3)NC(=O)CO4)CC2)c1	12.7
Cc1cc2oc(=O)c(CC(=O)NCCCO)c(C)c2c2occ(C(C)(C)C)c12	-9.35
CCOC(=O)c1cnc2ccc(OC)cc2c1Nc1ccc2c(c1)OCCO2	1.43
COc1ccc2nc(C)cc(N/N=C/c3ccccc3)c2c1	-17.1
O=C(c1ccc(Cl)cc1)C1CCCN(Cc2ccc3c(c2)OCCO3)C1 (stereo not drawn)	-73.5
Cc1nn(-c2ccccc2)c(C)c1/C=C/C(=O)OCC(=O)Nc1ccc(S(N)(=O)=O)cc1	13.1
O=C(CN1CCOCC1)Nc1ccccc1Sc1ccc(Cl)cc1	-44.1
Fc1ccc(C2c3cccn3CCN2C(=S)Nc2cccc(Br)c2)cc1 (stereo not drawn)	19.4
Br.Cc1cccc(C2CN(C)CCc3c2cc(O)c(O)c3Cl)c1 (stereo not drawn)	-51.1
O=C(C1CCCN(S(=O)(=O)c2ccc(Cl)cc2)C1)N1CCCC1 (stereo not drawn)	-19
Fc1ccccc1NC(=S)N(CCN1CCCCCC1)Cc1cccs1	-53
Cl.OC(COc1ccc(Cl)cc1)CN1CCCCC1 (stereo not drawn)	-61.9
Cc1cc(N2CCN(S(=O)(=O)c3ccc(C)c(C)c3)CC2)c2ccccc2n1	-64.6
COC(=O)C1=C(c2ccc3ccccc3c2)C[C@@H]2CC[C@H]1N2C(=O)NCCCOC(C)C	-7.68
O=C(COc1ccccc1)Nc1ccccc1N1CCCCC1	2.27
c1ccc(-c2cn(-c3ccccc3)c3ncnc(NCCCN4CCOCC4)c23)cc1	-60.6
COc1cc(OC)cc(C(=O)N2CCC(n3c(C)nc4cc(F)ccc43)CC2)c1	-59
COc1ccc2cc(C(=O)C3CCCN(C(=O)c4sc(C)nc4C)C3)ccc2c1 (stereo not drawn)	-22.8
CN(CC(=O)Nc1cccc(F)c1)C(=O)/C=C/c1cc(Br)ccc1OC(F)F	-54.8

SMILES	hERG current change (%, negative = inhibition) at 10uM [%]
CNC(=O)/C(C#N)=C/c1c(N2CC(C)OC(C)C2)nc2ccccn2c1=O (stereo not drawn)	1.43
CCCNC(=O)Cc1c(C)n(C(=O)c2ccc(Cl)cc2)c2ccc(OC)cc12	14.6
COc1cc(OC)cc(C(=O)NC2CCSC2=O)c1 (stereo not drawn)	-5.55
CC(CNC(=O)c1ccc(OC2CCN(Cc3ccccn3)CC2)cc1)Oc1cccnc1 (stereo not drawn)	-21.9
Cc1cc(NCCCn2ccnc2)n2nc(-c3ccc(Cl)cc3)cc2n1	-74.6
CCOc1ccc(S(=O)(=O)Nc2cccc(C(=O)NCCCn3ccnc3)c2)cc1	10.5
Cc1ccc(OCC(=O)Nc2oc(-c3ccccc3)c(-c3ccccc3)c2C#N)cc1	17.7
COc1ccc(CCC(=O)Nc2cc(Cl)ccc2N2CCN(C)CC2)cc1	-50.1
CCN1CCN(c2ccc(S(=O)(=O)N3CCOCC3)cc2NC(=O)/C=C/c2ccc(OC)c(OC)c2)CC1	10.4
COc1ccccc1CN1CCN(C(=O)c2cccc3ccccc23)CC1	3.48
CN1CCN(CCCNC(=O)CCc2nnc3n(Cc4ccccc4Cl)c(=O)c4ccccc4n23)CC1	5.29
C/C(=N\NC(=O)c1cccnc1)c1ccc(OC2OCCOC2Oc2ccc(/C(C)=N/NC(=O)c3cccnc3)cc2)cc1 (stereo not drawn)	8.81
O=C(NCc1ccc2c(c1)OCO2)c1ccc(CS(=O)(=O)c2cccc(C(F)(F)F)c2)o1	-24.2
CCOC(=O)N1CCN(C(=O)CN(Cc2ccc(Cl)cc2)S(=O)(=O)c2ccc(C)cc2)CC1	-42.8
CC1=CCC2C(=O)N(c3ccc(C)cc3)C(=O)C2C1 (stereo not drawn)	-4.42
COc1ccc(CCNC(=O)CSc2ccc(Br)cc2)cc1OC	23
CC(C)CC1Nc2ccc(C(=O)NCCCN3CCCCC3C)cc2NC1=O (stereo not drawn)	3.4
Cc1[nH][nH]c(=O)c1C(c1cc(Br)ccc1O)c1c(C)[nH][nH]c1=O	12
COc1ccc(NC(=O)C(CCSC)N2C(=O)c3ccccc3C2=O)cc1 (stereo not drawn)	-10.3
COc1cc(-c2nc(C(=O)NC3CCN(Cc4ccccc4)CC3)cc3c2[nH]c2ccccc23)cc(OC)c1OC	-59.6
Cc1ccccc1NCC(=O)N/N=C\c1ccc2c(c1)OCO2	-0.637
O=C1C(Cl)=C(Nc2ccccc2O)C(=O)N1c1ccccc1	0.891
CN(Cc1ccccc1)C(=O)CN1C(=O)NC(C)(c2ccc(C(C)(C)C)cc2)C1=O (stereo not drawn)	-16.8
CCOC(=O)c1cc(-c2cc(OC)c(OC)c(OC)c2)nc2c1c(=O)[nH]c(=O)n2Cc1ccccc1	1.34

SMILES	hERG current change (%, negative = inhibition) at 10uM [%]
CCc1cccc2c(C(=S)N3CCCC3)c[nH]c12	8.97
CCN1CCC(NCCc2ccc(F)cc2)CC1	-0.893
O=C(CCC1CCCC1)NCc1cccs1	13.9
Cc1ccc(C(=O)NCCNC(=O)c2ccccn2)cc1	12.9
CCOC(=O)c1c(CN2CCC(C)CC2)oc2ccc(OC)cc12	-51.2
C/C(Cl)=C\Cn1c(O)c(N=NC(N)=S)c2cc(Br)ccc21	8.96
CC(=O)CCc1ccc(OCCCCn2cncn2)cc1	-4.29
COc1ccc(-n2cnc3cc(C(=O)NCC4CCCO4)ccc32)cc1 (stereo not drawn)	-17.9
CCc1nn(CCCN2CCN(c3cccc(Cl)c3)CC2)c(=O)n1CCOc1ccccc1	-63.2
Cc1csc(NC(=O)c2ccccc2[N+](=O)[O-])n1	2.69
CC(C)(C)N(NC(=O)OCc1ccccc1)C(=O)c1ccccc1Cl	-17.5
CCOC(=O)N1CCN(S(=O)(=O)c2ccc(C(=O)N(CCCN(C)C)c3nc4c(F)cc(F)cc4s3)cc2)CC1.Cl	-51.3
COc1ccc(CN2C(=O)CN=C2Nc2cc(C)ccc2C)cc1.Cl	1.79
C=CCc1cc(OC)ccc1OCCN1CC(C)OC(C)C1.O=C(O)C(=O)O (stereo not drawn)	-9.85
CC(C(=O)NCCc1ccccc1)N1c2cccc3cccc(c23)S1(=O)=O (stereo not drawn)	-21.2
CN(C)C(=O)CCC(=O)N1CCCC(C(=O)c2ccc3c4c(cccc24)CC3)C1 (stereo not drawn)	-20.2
Cc1nnc(SCC(=O)Nc2ccc(-c3nc4ccccc4s3)cc2)s1	23.4
Cc1ccc(CNCc2ccccc2Cl)cc1.Cl	-7.02
COc1ccc(OCCSc2nc3nc(C)cc(C)n3n2)cc1	-13.1
COCCCNC(=O)CN1CCN(Cc2ccc(Cl)cc2)C1=O	1.74
CCN(CC(=O)NCc1ccc(Cl)cc1)S(=O)(=O)c1ccc(F)cc1	-19.1
COc1ccccc1S(=O)(=O)Cc1ccc(C(=O)NCc2ccc(C)cc2)o1	-28.4
COc1ccc(C(=O)Nc2ccc(-n3nncc3C(C)(C)C)cc2)cc1	-26.4
CCC(=O)Nc1ccc(N2CCN(CC)CC2)c(Cl)c1	-3.56

SMILES	hERG current change (%, negative = inhibition) at 10uM [%]
COc1ccc(NC(=O)[C@@H]2CC=C[C@@H]3CCN(Cc4ccccc4)C(=O)[C@@H]32)cc1	-8.12
O=C(C1=C[C@@H](C2CC2)C[C@@H](OCCCCO)O1)N1CCN(Cc2ccccc2)CC1	0.7
Cc1ccc(CN2CCN(CC(=O)NCCCN3CCN(c4ccc(F)cc4)CC3)C2=O)cc1	-66
FC(F)(F)c1ccc2c(c1)n(Cc1ccccc1)c1[n+]2CCCCC1.[Cl-]	-24
CCCCOc1cc(C)nc(NCc2ccccc2)n1	5.5
O=C(COC(=O)c1cc([N+](=O)[O-])ccc1NCCO)c1ccccc1	-15.9
CC(Oc1ccc(Br)cc1Br)C(=O)NC1CCCC1 (stereo not drawn)	16.2
CN1CCN(c2ccc(NC(=S)NC(=O)c3cccc4c(Br)cccc34)cc2)CC1	16.2
CCCc1nc(Nc2nc3ccccc3o2)nc(C)c1C(=O)OCC	-18.3
COc1ccc(CCN(C)CC(=O)Nc2cc(C)nc3ccccc23)cc1OC.O=C(O)C(=O)O	5.34
Cc1ccc(CN2CCCC(CO)(Cc3ccccc3C)C2)s1 (stereo not drawn)	-37.7
Cc1nn2c(NCCN(C)C)c3c(nc2c1-c1ccccc1)CCCC3	-41.4
CC(C)CNC(=O)/C=C/C=C/CCCC/C=C/c1ccc2c(c1)OCO2	20.7
CSc1sc(C(=O)N2CCCCC2)c(-c2cccs2)c1C#N	-27.7
Cl.Clc1ccc(-c2ccc(CNCc3ccccn3)o2)cc1	-52.4
CCOC(=O)c1ccc(NS(=O)(=O)c2cc3c4c(c2)CCN4C(=O)CC3)cc1	-9.74
COCCCNC(=O)c1ccc(CS(=O)(=O)c2ccc(OC)cc2)o1	5.86
COc1ccc(N(CC(=O)N2CCN(c3ccccc3F)CC2)S(=O)(=O)c2c(C)n[nH]c2C)cc1	-20.6
CC(C)C(OC(=O)c1ccco1)C(=O)NCc1cccs1 (stereo not drawn)	-0.362
CCN(CC)S(=O)(=O)c1ccc(-c2nnc(SCC(N)=O)n2CC)cc1	35.8
Nc1ccc2sc(N)nc2c1	12.2
